The values below come from PubChem BioAssay AID624389 (National Center for Advancing Translational Sciences (NCATS), 2012).

SMILES strings stand for the structures. Calls of active or inactive are those of the source. Calls follow the shape of the dose curve; as a rule, active = well fitted curve in the direction sought with a large enough effect; inactive = no such curve, though single readings can be large or run the other way.

The target of this assay is Pyruvate kinase PKM (Homo sapiens) (UniProt P14618). Kind of assay: qHTS for Activators of Human Muscle Isoform 2 Pyruvate Kinase: Extended Characterization Using A Lactate Dehydrogenase (LDH) Assay Probe 2. To be noted: purified hPK-M2, LDH-coupled NADH fluorescence kinetic. An excerpt: Human pyruvate kinase muscle 2 (hPK-M2)enzyme was supplied as a highly purified (>95% pure) preparation from Harvard Medical School and a secondary assay was used to evaluate compounds. This assay couples the formation of pyruvate from hPK-M2 using lactate dehydrogenase (LDH) and NADH. The depletion of NADH is followed in a fluorescent-based kinetic assay that follows the formation of pyruvate to lactate, as catalyzed LDH (described by Hannaert et al., 2002)1 Pyruvate kinase substrates, PEP and ADP, were present in the assay at 0.1 mM and 4 mM respectively. In this kinetic assay initial rates were determined by following the fluorescence of NADH depletion. NIH Chemical Genomics Center [NCGC] NIH Molecular Libraries Probe Centers Network [MLPCN] MLPCN Grant: MH085679 Assay Submitter (PI): Matthew G. Vander Heiden, Harvard Medical School
Sequence of Pyruvate kinase PKM (Homo sapiens) (P14618 whole entry, looked up, canonical isoform): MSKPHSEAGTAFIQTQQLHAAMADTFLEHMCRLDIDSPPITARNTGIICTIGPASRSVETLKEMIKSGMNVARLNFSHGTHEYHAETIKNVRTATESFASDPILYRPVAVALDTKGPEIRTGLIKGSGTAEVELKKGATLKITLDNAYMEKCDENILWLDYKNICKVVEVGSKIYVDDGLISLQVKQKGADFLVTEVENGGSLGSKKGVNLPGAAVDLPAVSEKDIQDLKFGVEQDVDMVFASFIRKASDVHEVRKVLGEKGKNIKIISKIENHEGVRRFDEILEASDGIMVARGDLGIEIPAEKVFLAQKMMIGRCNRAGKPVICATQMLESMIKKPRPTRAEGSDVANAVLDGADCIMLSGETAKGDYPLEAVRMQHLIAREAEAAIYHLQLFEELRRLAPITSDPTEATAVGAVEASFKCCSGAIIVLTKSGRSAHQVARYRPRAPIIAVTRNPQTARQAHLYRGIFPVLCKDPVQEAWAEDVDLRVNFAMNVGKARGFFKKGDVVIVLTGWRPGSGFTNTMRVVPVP
Three uL of substrate mix (final concentration, 50 mM Tris-Cl pH 8.0, 200 mM KCl, 15 mM MgCl2, 0.1 mM PEP, 4.0 mM ADP, and 0.2 mM NADH) was dispensed into black-solid 1536 well plates. 23 nL of compounds were delivered by a pin tool and 1 uL of enzyme mix (final concentrations, 10 nM hPK-M2 and 1 uM of LDH) was added. Plates were immediately placed in ViewLux (Perkin Elmer) and NADH fluorescence was determined at 30 second exposure intervals for between 3 and 6 minutes. Data were normalized to the uninhibited and EC100 activation using known activators such as fructose-bis-phosphate.
In general terms: In qHTS, concentration-response curves come from the screen itself.
Consider `O=S(=O)(c1ccc2c(c1)OCCO2)N1CCN(S(=O)(=O)c2c(F)cccc2F)CC1`, for which the Potency was 178 nM (active).
The same measure for `COc1cccc(Cn2ncc3c4sc(S(C)=O)cc4n(C)c3c2=O)c1` (stereo not drawn): 410 nM (active); for `Cc1ccc(NS(=O)(=O)c2ccc3c(c2)CCC(=O)N3)cc1C`: 146 nM (active).
